Test systems include SR leukemia; RPMI-8226 leukemia; OVCAR-8 ovarian; OVCAR-5 ovarian; OVCAR-4 ovarian; SK-OV-3 ovarian; IGROV1 ovarian; OVCAR-3 ovarian; HS 578T breast; NCI/ADR-RES ovarian.
What all share (experiment): NCI-60 one-dose screen, 48 h (100 = growth as untreated, 0 = no growth, -100 = all killed)
Holding throughout (details): 10 µM unless noted

In PubChem BioAssay (NCI) one finds growth data, which are given here for 13 compounds.

The panel holds about 83,000 compounds, 20% with a hit somewhere; the sample as a whole holds those more often.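 Compound tested at a single concentration for 48 hours in 96-well plates; a percent growth value below 10 was scored as active.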 Values without a mark were called inactive. Active and inactive are the calls of the source.

For `Cc1ccccc1-n1c(C)nc2cc(NC(=O)c3ccc(Cl)cc3)ccc2c1=O`, the growth is 73.7% in the experiment with SR leukemia; 44.6% in the experiment with RPMI-8226 leukemia; 84% with OVCAR-8 ovarian; 75.9% in the experiment with OVCAR-5 ovarian; 30.1% with OVCAR-4 ovarian; 83.2% with SK-OV-3 ovarian. For the same compound, the growth is 78.6% with IGROV1 ovarian, 58.9% in the experiment with OVCAR-3 ovarian, 82.1% with HS 578T breast and 82.4% in the experiment on NCI/ADR-RES ovarian.
As to `O=C(/C=C/c1c[nH]c2ccccc12)c1cc2ccccc2o1`, the growth is 41.1% in the experiment on SR leukemia; 60.1% in the experiment with RPMI-8226 leukemia; 99.3% in the experiment with OVCAR-8 ovarian; 101% in the experiment with OVCAR-5 ovarian; 101% in the experiment with OVCAR-4 ovarian; 103% in the experiment on SK-OV-3 ovarian. Moreover, the growth was 88.2% in the experiment on IGROV1 ovarian, 93.3% in the experiment with OVCAR-3 ovarian, 100% with HS 578T breast and 99.9% in the experiment with NCI/ADR-RES ovarian.
`COc1cccc2c1n([O-])c1cccc(OC)c1[n+]2=O`: the growth is 19.8% with SR leukemia; 31.8% with RPMI-8226 leukemia; 52.8% with OVCAR-8 ovarian; 18.2% with OVCAR-5 ovarian; 50.2% in the experiment with OVCAR-4 ovarian; 90.8% with SK-OV-3 ovarian. Also, the growth was -46.3% (active) in the experiment on IGROV1 ovarian, 164% in the experiment on OVCAR-3 ovarian, 99% in the experiment with HS 578T breast and 61.1% in the experiment on NCI/ADR-RES ovarian.
Consider `O=C1C(=O)c2ccccc2C(O)=C1CCCc1ccc(C2CCCC2)cc1`, for which the growth with SR leukemia is -49.3% (active); in the experiment with RPMI-8226 leukemia, 7.4% (active); with OVCAR-8 ovarian, 31.7%; in the experiment on OVCAR-5 ovarian it was 24.9%; in the experiment with OVCAR-4 ovarian, 23.4%; with SK-OV-3 ovarian, 55%. Also, the growth is 50.8% in the experiment on IGROV1 ovarian, 39.3% in the experiment with OVCAR-3 ovarian, 31.7% with HS 578T breast and 37.6% in the experiment on NCI/ADR-RES ovarian.
`COc1ccc(/C=C(/C(=O)N2CCCCC2)c2cc(OC)c(OC)c(OC)c2)cc1`: the growth is 13.6% in the experiment with SR leukemia; 15.7% in the experiment with RPMI-8226 leukemia; 34.4% with OVCAR-8 ovarian; 35.1% in the experiment on OVCAR-5 ovarian; 56.8% in the experiment on OVCAR-4 ovarian; 27.6% in the experiment on SK-OV-3 ovarian. The growth was 42% in the experiment on IGROV1 ovarian, -19.2% (active) with OVCAR-3 ovarian, 20.9% in the experiment on HS 578T breast and 6.26% (active) in the experiment with NCI/ADR-RES ovarian.
For `Brc1c(-c2ccncc2)nc2n1CCS2`, the growth was 52.9% in the experiment on SR leukemia; 60.2% with RPMI-8226 leukemia; 94.6% with OVCAR-8 ovarian; 102% in the experiment with OVCAR-5 ovarian; 109% in the experiment with OVCAR-4 ovarian; 116% in the experiment with SK-OV-3 ovarian. The growth in the experiment with IGROV1 ovarian was 0.69% (active); in the experiment with OVCAR-3 ovarian, 97.6%; in the experiment on HS 578T breast, 117%; with NCI/ADR-RES ovarian it was 107%.
Consider `C/C(=N\Nc1ccc(Cl)cn1)c1ccccn1`, for which the growth is 4.86% (active) with SR leukemia; 8.56% (active) in the experiment on RPMI-8226 leukemia; 16.6% with OVCAR-8 ovarian; 23.1% with OVCAR-5 ovarian; 28.7% in the experiment on OVCAR-4 ovarian; 3.63% (active) in the experiment with SK-OV-3 ovarian. The growth in the experiment on IGROV1 ovarian was 10.2%; in the experiment on OVCAR-3 ovarian it was 20.5%; in the experiment with HS 578T breast, 34.6%; with NCI/ADR-RES ovarian, -10.2% (active).
Consider `CCOC(=O)c1c(C)oc2ncnc(Nc3ccc(NC(=O)Nc4ccc(CC)cc4)cc3)c12`, for which the growth with SR leukemia was 81.6%; in the experiment on RPMI-8226 leukemia, 95.1%; in the experiment on OVCAR-8 ovarian, 112%; with OVCAR-5 ovarian, 107%; in the experiment on OVCAR-4 ovarian, 105%; in the experiment on SK-OV-3 ovarian, 88.2%. Moreover, the growth is 110% in the experiment with IGROV1 ovarian, 118% in the experiment on OVCAR-3 ovarian, 97.7% with HS 578T breast and 97.2% in the experiment with NCI/ADR-RES ovarian.
Regarding `CCOc1ccc2nc3ccc(Cl)cc3nc2c1`, the growth in the experiment on SR leukemia is -19.9% (active); in the experiment on RPMI-8226 leukemia, 71.5%; with OVCAR-8 ovarian it was 103%; with OVCAR-5 ovarian, 216%; with OVCAR-4 ovarian it was 82.1%; in the experiment with SK-OV-3 ovarian, 104%. For the same compound, the growth in the experiment with IGROV1 ovarian is -8.97% (active); in the experiment with OVCAR-3 ovarian, 110%; in the experiment on HS 578T breast, 106%; with NCI/ADR-RES ovarian, 96.4%.
As for `Ic1ccc(SSc2ccc(I)cc2)cc1`, the growth is 60.6% in the experiment on SR leukemia; 95.6% with RPMI-8226 leukemia; 92.6% with OVCAR-8 ovarian; 114% with OVCAR-5 ovarian; 99.7% in the experiment with OVCAR-4 ovarian; 113% with SK-OV-3 ovarian. For the same compound, the growth was 82.4% in the experiment with IGROV1 ovarian, 102% in the experiment with OVCAR-3 ovarian, 96.9% in the experiment on HS 578T breast and 101% in the experiment on NCI/ADR-RES ovarian.
On to `[2H]c1nc(=Nc2cc(NC(=O)C=C)c(N(C)CCN(C)C)cc2OC)[nH]c(-c2cn(C([2H])([2H])[2H])c3ccccc23)c1[2H]`, for which the growth in the experiment with SR leukemia was -13.7% (active); in the experiment on RPMI-8226 leukemia, 19%; with OVCAR-8 ovarian, 53.3%; in the experiment with OVCAR-5 ovarian, 54.2%; with OVCAR-4 ovarian, 57.6%; in the experiment with SK-OV-3 ovarian it was 3.49% (active). Besides, the growth with IGROV1 ovarian is 19.1%; in the experiment with OVCAR-3 ovarian, 50.6%; in the experiment on HS 578T breast, 63.7%; with NCI/ADR-RES ovarian, 39.1%.
Turning to `Cc1cc2c(-c3nc4ccccc4n3C)c(O)c(O)cc2c(O)c1-c1c(C)cc2c(-c3nc4ccccc4n3C)c(O)c(O)cc2c1O`, the growth in the experiment with SR leukemia was 56.4%; in the experiment on RPMI-8226 leukemia it was 24.4%; with OVCAR-8 ovarian it was 32.1%; with OVCAR-5 ovarian, 58.1%; with OVCAR-4 ovarian, 70.1%; with SK-OV-3 ovarian, 83.2%. The growth in the experiment on IGROV1 ovarian was 89.7%; in the experiment with OVCAR-3 ovarian it was 71.3%; in the experiment on HS 578T breast, 28.4%; in the experiment on NCI/ADR-RES ovarian, 102%.
With `CC(=O)Nc1nc(C)c(C(=O)NN)s1`, the growth in the experiment on SR leukemia was 107%; with RPMI-8226 leukemia it was 120%; in the experiment with OVCAR-8 ovarian, 111%; in the experiment with OVCAR-5 ovarian it was 100%; in the experiment with OVCAR-4 ovarian, 118%; with SK-OV-3 ovarian, 102%. The growth in the experiment on IGROV1 ovarian was 95%; in the experiment on OVCAR-3 ovarian, 104%; with HS 578T breast, 86%; with NCI/ADR-RES ovarian, 98.6%.
